Drawing on PubChem BioAssay, this text covers composite z-score and z-score for 5 compounds.

Structures are written as SMILES. The source made the active and inactive calls.

The subject of test [1] is Plasmodium falciparum Sir2 (PF13_0152, Sir2A). Put plainly: Plasmodium falciparum Sir2A binding compounds – biochemical, small-molecule microarray, 635 nm fluorescence, primary screen (AID 1098).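 Note: score merges spot fluorescence intensity with its signal-to-noise ratio.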 The note with it: fluorescence 635 nm, higher = more signal.
Test [2] is described as follows: probe aDKK1 binding to arrayed compounds – biochemical, biotinylated probe, 635/667 nm fluorescence, primary screen (AID 1099).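 Note: score merges 667nm spot fluorescence with signal to noise across triplicate slides.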 Particulars: small-molecule microarray, higher = more signal.
A short description of test [3]: probe aCHRDL2 binding to arrayed compounds – biochemical, biotinylated probe, 635/667 nm fluorescence, primary screen (AID 1100). Particulars: small-molecule microarray, higher = more signal.
Test [4] is described as follows: change in splice reporter luminescence, either direction, cell-based, HEK293, spliceosome inhibition project, primary screen (AID 1101).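 Note: HEK293 cells carrying a splicing-competent luciferase reporter gene; test concentration not given here.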 Particulars: HEK293 splicing luciferase reporter, 24 h, higher = more signal, called active from +8 up or from −8 down.
In test [5] the target is Fibroblast growth factor 10 (Homo sapiens) (UniProt O15520). Kind of test: compounds binding fibroblast growth factor 10 – biochemical, small-molecule microarray, 635 nm fluorescence, primary screen (AID 1102). Particulars: FGF10 binding, fluorescence 635 nm, higher = more signal.
Sequence of Fibroblast growth factor 10 (Homo sapiens) (O15520 whole entry, looked up): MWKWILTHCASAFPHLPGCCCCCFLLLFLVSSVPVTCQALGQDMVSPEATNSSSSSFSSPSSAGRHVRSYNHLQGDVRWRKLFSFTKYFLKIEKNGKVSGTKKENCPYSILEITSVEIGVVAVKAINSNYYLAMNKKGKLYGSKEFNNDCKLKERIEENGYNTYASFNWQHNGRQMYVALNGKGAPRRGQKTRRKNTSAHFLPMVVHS
For test [6], the system named is glycogen synthase kinase-3 (GSK3A per assay name; protocol says GSK3B). Kind of test: compounds binding glycogen synthase kinase-3 – biochemical, small-molecule microarray, 635 nm fluorescence, GSK3A, primary screen (AID 1103). Note: the record names both GSK3A and GSK3B. The note with it: fluorescence 635 nm, higher = more signal.
Test [7] has as its target Epidermal growth factor receptor (Homo sapiens) (UniProt P00533). Kind of test: compounds binding epidermal growth factor receptor – biochemical, small-molecule microarray, 635 nm fluorescence, primary screen (AID 1104).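 Note: score merges 667 nm emission intensity with spot signal to noise over triplicate slides.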 Particulars: EGFR binding, higher = more signal.
Test [8] addresses Follistatin-related protein 3 (Homo sapiens) (UniProt O95633). Put plainly: compounds binding follistatin-related protein 3 – biochemical, small-molecule microarray, 635 nm fluorescence, primary screen (AID 1105).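 Note: score merges emission near 667 nm and signal to noise per printed spot across three slides.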 Particulars: FSTL3 binding, higher = more signal.
Test [9] deals with Dickkopf-related protein 1 (Homo sapiens) (UniProt O94907). Kind of test: small molecules binding DKK1 protein – biochemical, small-molecule microarray, 635 nm fluorescence scan, primary screen (AID 1106).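 Note: score merges emission near 667 nm with signal to noise over three replicate slides.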 Particulars: higher = more signal.
Sequence of Dickkopf-related protein 1 (Homo sapiens) (O94907 whole entry, looked up): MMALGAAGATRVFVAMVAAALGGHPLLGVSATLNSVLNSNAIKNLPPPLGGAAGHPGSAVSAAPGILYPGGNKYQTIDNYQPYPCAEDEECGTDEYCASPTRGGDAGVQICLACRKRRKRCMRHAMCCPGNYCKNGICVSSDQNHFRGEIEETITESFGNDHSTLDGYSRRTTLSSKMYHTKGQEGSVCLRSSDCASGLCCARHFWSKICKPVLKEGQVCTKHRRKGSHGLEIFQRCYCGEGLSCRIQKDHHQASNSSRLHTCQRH
For test [10], the system named is Inhibin beta A chain (activin A). Put plainly: small molecules binding activin A – biochemical, small-molecule microarray, 635 nm fluorescence scan, primary screen (AID 1107).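 Note: mouse activin A protein probed at 4.33 µg/mL on printed slides; score merges bound-protein fluorescence near 667 nm with spot signal-to-noise.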 Particulars: INHBA, higher = more signal.
For test [11], the system named is Human papillomavirus type 1a protein E7 (residues 44-93). Kind of test: small molecules binding HPV E7 44-93 – biochemical, small-molecule microarray, residues 44-93, 635 nm fluorescence, primary screen (AID 1108).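 Note: E7 fragment applied at 1 µg/mL in TBST for 1 h at 4 C; score combines spot fluorescence with its signal to noise ratio.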 Particulars: fluorescence 635 nm, higher = more signal.
The nature of test [12]: hepatitis C replication reporter changes, two-sided – Huh7 cells, luciferase reporter, HCV replication inhibitor project, primary screen (AID 1109).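 Note: huh7 hepatoma cells harbouring a luciferase neomycin HCV replicon reporter; luciferase luminescence as measure of HCV replicon replication; test concentration not given here.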 The note with it: Huh7 HCV replicon luciferase reporter, 48 h; higher = more signal.
Test [13] deals with Left-right determination factor 2 (Homo sapiens) (UniProt O00292). Kind of test: small molecules binding LEFTY2 protein – biochemical, small-molecule microarray, 635 nm fluorescence scan, primary screen (AID 1110). Particulars: higher = more signal.
Sequence of Left-right determination factor 2 (Homo sapiens) (O00292 whole entry, looked up): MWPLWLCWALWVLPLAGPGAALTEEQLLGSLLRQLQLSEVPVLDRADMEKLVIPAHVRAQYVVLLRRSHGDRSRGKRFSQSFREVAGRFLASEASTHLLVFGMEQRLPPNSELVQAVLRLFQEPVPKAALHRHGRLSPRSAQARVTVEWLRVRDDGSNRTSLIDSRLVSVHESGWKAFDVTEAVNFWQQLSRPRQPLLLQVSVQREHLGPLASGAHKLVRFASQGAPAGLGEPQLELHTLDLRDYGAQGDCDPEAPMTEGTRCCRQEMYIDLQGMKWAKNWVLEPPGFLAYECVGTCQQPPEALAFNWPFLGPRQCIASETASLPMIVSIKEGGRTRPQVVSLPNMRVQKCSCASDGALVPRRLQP
For test [14], the target named is Calmodulin-1 (Homo sapiens) (UniProt P0DP23). Kind of test: small molecules binding calmodulin-1 with EGTA – biochemical, small-molecule microarray, Cy5-labelled CALM1, profiling panel (AID 1111).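 Note: labelled calmodulin applied in Tris saline Tween buffer holding calcium plus EGTA and DTT.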 Particulars: Cy5-CALM1 binding fluorescence, higher = more signal.
For test [15] the target is unchanged. Kind of test: small molecules binding Ca-loaded calmodulin-1 – biochemical, small-molecule microarray, Cy5-labelled CALM1, plus calcium, artefact control for SMM control-protein annotation, profiling panel (AID 1112).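 Note: score merges spot fluorescence with signal to noise from triplicate slides.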 Particulars: Cy5-CALM1 binding fluorescence, higher = more signal.
Test [16] can be described thus: probe aWnt5a binding to arrayed compounds – biochemical, biotinylated probe, 635/667 nm fluorescence, primary screen (AID 1113).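 Note: score merges 667 nm fluorescence intensity with signal-to-noise per printed feature.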 Particulars: small-molecule microarray, higher = more signal.
Test [17] is described as follows: probe aShh binding to arrayed compounds – biochemical, biotinylated probe, 635/667 nm fluorescence, primary screen (AID 1114).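 Note: probe is biotin-labelled aShh protein from a stem cell growth factor screen; measures binding of labelled protein to compounds printed on the slide; score merges feature fluorescence at 667 nm with signal-to-noise.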 The note with it: small-molecule microarray, higher = more signal.
The nature of test [18]: probe aNog binding to arrayed compounds – biochemical, biotinylated probe, 635/667 nm fluorescence, primary screen (AID 1115).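 Note: probe is biotinylated aNog protein used at 0.15 µg/mL for 1 h at 4 C; z-score combines 667 nm fluorescence of each spot with its signal to noise.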 Particulars: small-molecule microarray, higher = more signal.
In test [19] the target is Torsin-1A-interacting protein 1 (Homo sapiens) (UniProt Q5JTV8). Put plainly: compound microarray binding of lysate hLAP1 – cell lysate, small-molecule microarray, COS7 lysate, 635/667 nm fluorescence, primary screen (AID 1116). The note with it: 635 nm fluorescence, higher = more signal.
Sequence of Torsin-1A-interacting protein 1 (Homo sapiens) (Q5JTV8 whole entry, looked up): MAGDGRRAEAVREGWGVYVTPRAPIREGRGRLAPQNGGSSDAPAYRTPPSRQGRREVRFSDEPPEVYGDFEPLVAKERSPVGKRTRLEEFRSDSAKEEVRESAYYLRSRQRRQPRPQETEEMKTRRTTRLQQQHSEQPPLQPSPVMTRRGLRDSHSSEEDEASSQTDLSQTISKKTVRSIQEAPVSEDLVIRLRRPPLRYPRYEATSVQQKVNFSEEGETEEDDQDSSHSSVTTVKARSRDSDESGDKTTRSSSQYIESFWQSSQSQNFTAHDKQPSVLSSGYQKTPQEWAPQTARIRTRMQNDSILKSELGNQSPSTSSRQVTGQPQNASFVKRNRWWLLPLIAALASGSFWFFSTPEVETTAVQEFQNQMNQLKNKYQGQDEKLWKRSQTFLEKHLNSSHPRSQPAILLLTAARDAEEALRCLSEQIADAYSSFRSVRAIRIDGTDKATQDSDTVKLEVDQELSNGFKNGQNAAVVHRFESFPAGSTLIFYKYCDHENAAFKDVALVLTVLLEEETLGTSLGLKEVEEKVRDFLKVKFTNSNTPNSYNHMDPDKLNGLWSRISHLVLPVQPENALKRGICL
The target of test [20] is Alpha-bungarotoxin (Bungarus multicinctus) (UniProt P60615). Kind of test: compounds binding labelled alpha-BTX control protein – biochemical, small-molecule microarray, Alexa647 label, 635/667 nm fluorescence, artefact control for SMM control protein annotation, profiling panel (AID 1117). The note with it: alpha-BTX-A647 binding fluorescence, higher = more signal.
Sequence of Alpha-bungarotoxin (Bungarus multicinctus) (P60615 whole entry, looked up): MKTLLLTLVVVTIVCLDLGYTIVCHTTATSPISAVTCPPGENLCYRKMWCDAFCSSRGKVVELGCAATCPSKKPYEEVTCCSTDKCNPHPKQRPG

Sequence of Epidermal growth factor receptor (Homo sapiens) (P00533 whole entry, looked up): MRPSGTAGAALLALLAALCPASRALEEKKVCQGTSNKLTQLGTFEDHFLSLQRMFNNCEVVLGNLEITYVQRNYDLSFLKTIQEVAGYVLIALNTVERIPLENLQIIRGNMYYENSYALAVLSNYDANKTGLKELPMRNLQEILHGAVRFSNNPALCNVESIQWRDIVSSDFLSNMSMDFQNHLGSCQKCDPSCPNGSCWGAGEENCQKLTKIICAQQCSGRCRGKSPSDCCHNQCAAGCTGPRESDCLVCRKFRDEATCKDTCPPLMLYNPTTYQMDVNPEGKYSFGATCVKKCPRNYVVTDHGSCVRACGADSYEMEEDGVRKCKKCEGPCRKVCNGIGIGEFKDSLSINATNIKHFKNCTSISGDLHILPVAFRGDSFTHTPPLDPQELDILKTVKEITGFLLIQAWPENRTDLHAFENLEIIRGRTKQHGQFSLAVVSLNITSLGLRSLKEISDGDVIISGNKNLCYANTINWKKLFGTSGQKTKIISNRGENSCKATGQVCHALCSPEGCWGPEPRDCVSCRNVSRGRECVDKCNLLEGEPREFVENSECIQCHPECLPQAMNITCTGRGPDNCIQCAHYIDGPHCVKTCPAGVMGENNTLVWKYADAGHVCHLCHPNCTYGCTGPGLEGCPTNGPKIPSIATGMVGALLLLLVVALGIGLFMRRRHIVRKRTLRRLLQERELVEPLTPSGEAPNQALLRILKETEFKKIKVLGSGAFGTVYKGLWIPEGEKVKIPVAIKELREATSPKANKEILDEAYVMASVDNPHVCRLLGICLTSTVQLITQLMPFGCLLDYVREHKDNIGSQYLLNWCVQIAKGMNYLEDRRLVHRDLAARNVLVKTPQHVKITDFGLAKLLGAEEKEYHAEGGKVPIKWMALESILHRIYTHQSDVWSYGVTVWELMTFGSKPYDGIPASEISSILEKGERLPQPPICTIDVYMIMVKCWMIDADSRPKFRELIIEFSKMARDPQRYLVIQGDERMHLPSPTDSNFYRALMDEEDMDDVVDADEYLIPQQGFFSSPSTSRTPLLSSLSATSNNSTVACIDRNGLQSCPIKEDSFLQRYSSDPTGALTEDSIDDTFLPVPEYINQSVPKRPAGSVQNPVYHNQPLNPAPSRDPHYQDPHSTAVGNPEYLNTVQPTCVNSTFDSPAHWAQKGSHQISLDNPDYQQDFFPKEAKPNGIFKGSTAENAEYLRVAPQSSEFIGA
Sequence of Follistatin-related protein 3 (Homo sapiens) (O95633 whole entry, looked up): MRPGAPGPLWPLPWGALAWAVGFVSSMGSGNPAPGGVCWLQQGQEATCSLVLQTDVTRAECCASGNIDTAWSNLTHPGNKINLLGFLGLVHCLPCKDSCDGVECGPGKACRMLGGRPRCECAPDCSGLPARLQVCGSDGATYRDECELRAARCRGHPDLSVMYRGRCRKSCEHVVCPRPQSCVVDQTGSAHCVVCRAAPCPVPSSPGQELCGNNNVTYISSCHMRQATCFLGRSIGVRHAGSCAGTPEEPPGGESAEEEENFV

As for `[N-]=[N+]=NCc1ccccc1[C@@H]1OC(c2ccc(OCCCO)cc2)=N[C@]1(Cc1ccccc1N=[N+]=[N-])C(=O)NCCN1CCOCC1`, the composite z-score in [1] came to 1.54; in test [2] it was 0.251; in test [3] it was 0.851; in test [5], 1.51; in [6], 1.34; in [7], 0.218. Moreover, the composite z-score in test [8] turned out to be 1.23; in [9] it was 0.331; in test [10] it was 0.533; in test [11], 1.4; in test [13], 0.466; in test [14] it was 0.969. The composite z-score in test [15] is 0.0714; in test [16], 0.0944; in test [17] it was -0.0289; in test [18], 0.597; in [19] it was 0.495; in test [20] it was 0.446. Moreover, the z-score in [4] was -0.312 (inactive); in test [12] it was -1.66.
For the compound `COc1ccc(C(=O)Nc2cccc(CN3C(=O)[C@]4(O[C@H](CCn5cc([C@H](O)c6ccccc6)nn5)[C@@H]([Si](C)(C)c5ccc(OC)cc5)[C@@H]4C)c4ccccc43)c2)cc1`, the composite z-score is 0.758 in [1]; 0.224 in test [2]; 0.265 in test [3]; 0.26 in test [5]; -0.266 in [6]; -0.339 in test [7]. In addition, the composite z-score in test [8] was 0.31; in test [9], -0.132; in test [10] it was 1.41; in test [11] it was 1.38; in test [13], 0.126; in test [14], -0.0002. In addition, the composite z-score in [15] was -0.614; in test [16] it was -0.13; in [17], -0.0793; in [18], 0.189; in test [19] it was 0.361; in [20], 1.09. Further, the z-score in [4] was -2.49 (inactive); in test [12], -5.19.
`CC(C)(C)OC(=O)CC[C@]12N=C(c3ccc(OCCCO)cc3)O[C@H]1c1ccccc1N(Cc1ccccc1)C2=O`: the composite z-score is 0.907 in test [1]; 0.492 in [2]; 0.462 in test [3]; 1.18 in test [5]; 1.26 in test [6]; -0.0167 in test [7]. Further, the composite z-score in [8] is 0.483; in test [9], 0.168; in [10], 0.777; in test [11] it was 0.552; in [13], 0.27; in test [14], 0.42. In addition, the composite z-score was 0.348 in test [15]; -0.0765 in test [16]; -0.0969 in [17]; 0.963 in test [18]; 1.36 in test [19]; 1.28 in test [20]. The z-score in [4] was -0.601 (inactive); in test [12], -2.09.
Take `CCCCCN1CC=CC23O[C@@H]4C=CCOC(=O)[C@@H]4[C@H]2C(=O)N(CCO)[C@@H]3C1=O` (stereo not given in full): the composite z-score in [1] is -0.0015; in test [2], -0.314; in [3], 0.634; in test [5], -0.318; in [6], -0.527; in test [7], -1.17. The composite z-score was -1.3 in test [8]; -1.25 in test [9]; 0.393 in test [10]; 0.673 in test [11]; -0.397 in test [13]; -0.343 in test [14]. Moreover, the composite z-score was 0.595 in test [15]; -0.172 in test [16]; -0.138 in test [17]; -0.305 in test [18]; 0.665 in test [19]; -0.514 in [20]. In addition, the z-score in [4] was 0.374 (inactive); in test [12] it was 0.644.
As for `CC(CO)N1C(=O)[C@@H]2[C@H]3C(=O)OCC=C[C@H]3OC23C=CCN(c2ccc(Cl)cc2)C(=O)[C@@H]13` (stereo not given in full), the composite z-score in test [1] is 1.93; in test [2], -0.125; in test [3], 0.837; in test [5], -1.59; in test [6] it was -0.501; in test [7] it was -2.15. The composite z-score in test [8] is -2.43; in [9] it was -1.92; in test [10], -3.56; in test [11], -0.716; in test [13], -2.63; in test [14], -0.669. Further, the composite z-score in test [15] is -0.934; in test [16] it was -0.178; in test [17], 1.71; in [18], -0.273; in test [19] it was -1.67; in [20] it was -1.94. The z-score in test [4] is -0.00913 (inactive); in test [12] it was -0.205.
